# Source: PubChem BioAssay AID598 (SRMLSC, 2007)
# In all, about 85,000 compounds went through this assay and about 5,100 (6%) were called active. The entries come from a sample that favours actives as a whole. Values without a mark were called inactive.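 The calls were made as follows: active = viability at or below 40%; inactive = viability above 40%.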
# Test: H69AR cell viability reduction – human, 86K library, primary screen (AID 598);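 also: multidrug resistant small cell line overexpressing MRP-1 efflux transporter; 100% = mean luminescence of untreated control wells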
# Settings: H69AR lung tumor viability, ATP luminescence, 72 h; at 10 µM; hits give low values
row,Structure (SMILES),viability
1,Cc1cc(Oc2ccccc2)nc(N2CCOCC2)n1,94.1%
2,CCCCNS(=O)(=O)c1ccc(S(=O)(=O)n2cnc3ccccc32)cc1,88.8%
3,Cc1cc(NC(=O)CN2CCCC(C)C2)n(-c2nc3ccccc3s2)n1 (stereo not drawn),62.1%
4,CCOC(=O)c1cccc(NC(=O)CN(c2ccc(C)cc2)S(=O)(=O)c2c(C)noc2C)c1,24% (active)
5,CCCCn1c(SCc2ncc(-c3ccccc3)o2)nc2cc(S(N)(=O)=O)ccc21,14% (active)
6,CCn1c(=O)cc(O)c2ccccc21,83.1%
7,CCCCNC(=O)CSc1nccn1Cc1ccccc1,99.2%
8,COc1ccc(NC(=O)c2ccc(OC)cc2)cc1,105%
9,Cc1ccccc1N1CCN(CCCOc2ccc3c(C)cc(=O)oc3c2)CC1,58.7%
10,Cn1c(=N)n(CC(O)c2ccccc2)c2ccccc21 (stereo not drawn),80.7%
11,Cc1ccc(-c2noc(CSc3nnc(-c4ccncc4)n3-c3ccc(F)cc3)n2)cc1,27.9% (active)
12,CC1Cc2ccccc2N1C(=O)CSc1nnc(-c2ccc(S(=O)(=O)N3CCCCC3)cc2)o1 (stereo not drawn),29.4% (active)
13,COc1ccc(C(=O)Nc2ccc(CN3CCOCC3)cc2)cc1,98.4%
14,O=C(c1cccc2ccccc12)N1CCN(c2ccccc2F)CC1,56%
15,CCOC(=O)N1CCN(C(=O)c2ccc(S(=O)(=O)c3ccc(C)cc3)c(NC(C)=O)c2)CC1,85.8%
16,Cc1ccc(N(Cc2ccc(C(=O)Nc3ccccc3C(=O)NCc3ccco3)cc2)S(C)(=O)=O)cc1C,79.5%
17,CCN(CC)CCn1c2ccc(Cl)cc2c2nc(C)sc21,20.6% (active)
18,CC1CCCN(C(C(=O)Nc2ccc(C(C)C)cc2)c2ccc3c(c2)OCO3)C1 (stereo not drawn),59.6%
19,Cc1ccc(Cn2c(C)nc3c(c2=O)c2nc4ccccc4nc2n3Cc2ccco2)cc1,83.3%
20,Cc1ccc2cc(CCNC(=O)c3c(-c4ccccc4Cl)noc3C)c(=O)[nH]c2c1,86.2%
21,Cc1ccc(C2(C(F)(F)F)N=C3Sc4cc(C)cc(C)c4N3C(=O)N2)cc1 (stereo not drawn),101%
22,CC1CCc2c(sc3nc4n(c(=O)c23)CCS4)C1 (stereo not drawn),80.8%
23,CCN(c1ccccc1)S(=O)(=O)c1ccc(N)cc1,89.9%
24,Cc1cc(C(=O)OC(C)C(=O)Nc2cccc(S(=O)(=O)N3CCOCC3)c2)c(C)o1 (stereo not drawn),102%
25,O=C(NC1CCCC1)C(c1ccccn1)N(C(=O)c1csnn1)C1CCCC1 (stereo not drawn),81.2%

row,Structure (SMILES),viability
1,CC(NC(=O)CSc1nc2c(cc1C#N)CN(C)CC2)c1ccccc1 (stereo not drawn),15.6% (active)
2,CCOc1ccc(Cn2nnc(C(=O)NCc3ccccc3)c2N)cc1,90.5%
3,Cc1ccccc1-n1c(C)cc(/C=C2\NC(=O)NC2=O)c1C,85.6%
4,O=C(CSc1nnc(-c2cccs2)n1-c1ccccc1)N1CCN(C(=O)c2ccco2)CC1,81.3%
5,COc1ccc(C(=O)c2oc3ccc(Br)cc3c2NC(C)=O)cc1,37.9% (active)
6,Cc1ccc(-n2ncc3c(=O)n(-c4ccc(C)c(C)c4)c(-c4ccco4)nc32)cc1,31.3% (active)
7,Cc1cc(C)cc(N(CC(=O)Nc2c(C)n(C)n(-c3ccccc3)c2=O)S(C)(=O)=O)c1,93.1%
8,COc1cccc(NC(=O)CN(C)S(=O)(=O)c2ccc(C)cc2)c1,89.9%
9,Cc1nnc(SCC(=O)NCc2cccs2)[nH]c1=O,91.8%
10,CCc1ccc(C2C(C#N)=C(N)Oc3n[nH]c(CC(=O)OC)c32)cc1 (stereo not drawn),92.7%
11,CC(C)C(=O)Nc1ccc2c(c1)oc1ccccc12,55.1%
12,O=C(Nc1ccc(Br)cc1)c1cccc(NC(=O)C2C3CC4OC(=O)C2C4C3)c1 (stereo not drawn),79.9%
13,O=C(NCc1ccccc1)[C@@H]1CSC2c3ccccc3C(=O)N21 (stereo partly drawn),78.5%
14,COC(=O)c1nc2ccccc2s1,86.8%
15,O=S(=O)(N1CCCCC1)N1CCNCC1,100%
16,Cc1cccc(NC(=O)c2sc3nc4c(c(-c5ccco5)c3c2N)CCC4)c1,78.6%
17,Cc1ccc(OCc2nnc(NC(=O)OCC(C)C)s2)cc1,102%
18,CC(=O)c1ccc(OCCN2CCOCC2)cc1,85.9%
19,c1ccc2c(-c3nn4nnnc4c4ccccc34)cccc2c1,64.8%
20,Cc1ccccc1OCCC(=O)Nc1c(C)n(C)n(-c2ccccc2)c1=O,91%
21,O=C(COc1ccccc1)Nc1nonc1NC(=O)COc1ccccc1,93.3%
22,CCn1c(CC(=O)Nc2ccc(C)cc2)nnc1SCC(=O)Nc1nc(C)cs1,111%
23,Cc1ccc(Nc2nc(CSc3nnnn3-c3ccccc3)cc(=O)[nH]2)cc1,23.1% (active)
24,Cc1ccc(S(=O)(=O)NC(=O)N2CCCC(C)(C)C2)cc1,91%
25,O=C(Nc1ccc(-c2nnc(-c3ccccc3)o2)cc1)c1ccc(Br)o1,39.8% (active)

row,Structure (SMILES),viability
1,Cc1cc(C(=O)OCC(=O)NCc2ccco2)c(C)n1-c1ccccc1,29.6% (active)
2,CCn1c(SCC(=O)Nc2ccc(S(=O)(=O)Nc3onc(C)c3C)cc2)nnc1-c1ccccc1,98.3%
3,OC(C#CCN1CCOCC1)(c1ccccc1)C1CCCCC1 (stereo not drawn),79.2%
4,C=C(C)CNC(=S)/N=c1\scc(C)n1CC,91.2%
5,CC(C)(C)C(=O)Cn1c(NCCO)nc2ccccc21,98%
6,CCn1c(=O)c(=O)n(CC)c2cc(S(=O)(=O)N3CCc4ccccc43)ccc21,27.2% (active)
7,CCc1c(C)nc2cc(-c3cccs3)[nH]n2c1=O,91.8%
8,CCNc1nc(NC(C)C)nc(OCCOC(=O)c2ccccc2)n1,83.5%
9,c1ccc(-c2noc(-c3cccs3)n2)nc1,70.6%
10,CCCC(=O)Nc1ccc(Cl)c(NC(=O)c2ccc(Br)o2)c1,28.2% (active)
11,COc1ccc(C)cc1S(=O)(=O)Nc1cccc(Cl)c1Cl,97.3%
12,O=C(COC(=O)C12CC3CC(CC(C3)C1)C2)NCc1ccco1,83.8%
13,O=C(c1cc(-c2cccs2)on1)N1CCCCC1,97.2%
14,Cc1cccc(CCNS(=O)(=O)c2ccc(S(=O)(=O)NC3CCCC3)cc2)c1,78%
15,CCOc1ccccc1NC(=O)c1cccnc1,87.4%
16,CCOc1ccc(N=C2NC(=O)S/C2=C\c2ccc(O)cc2)cc1,47.5%
17,Cc1cccc(-n2c(N)c(C(=O)N3CCN(C)CC3)sc2=S)c1,94.4%
18,COC(=O)Nc1ncc(CN2CCCCC2)s1,92.5%
19,COC(=O)CCSc1cc([N+](=O)[O-])cc2c1c(C1OCCS1)nn2-c1ccccc1 (stereo not drawn),98.2%
20,O=C(c1cccc(F)c1)N1CCC(O)(c2cccnc2)CC1,88.1%
21,O=C(COC(=O)c1ccc2c(c1)OCCO2)NCc1ccccc1,92.1%
22,O=C(Cn1cnc2c(cnn2-c2ccccc2)c1=O)NCc1ccccc1,30.8% (active)
23,CC(=O)c1ccc2c(c1)c1ccccc1n2CC(C)C,73.2%
24,O=C(Cn1c(-c2cscn2)nc2ccccc21)Nc1ccc(Cl)cc1,72.9%
25,O=c1[nH][nH]c(C(F)(F)F)c1C=NCc1ccccc1Cl,81.2%

row,Structure (SMILES),viability
1,Cc1cccc(NC(=O)CN2C(=O)CNC2=O)c1,91.7%
2,O=C1C2N=NN(CC(=O)N3N=C(c4cccc5ccccc45)CC3c3ccccc3)C2C(=O)N1c1ccccc1 (stereo not drawn),70.5%
3,CCOC(=O)C1CCN(C(=O)COc2cc(C)c(Br)c(C)c2)CC1,35.3% (active)
4,CCC(C)c1ccc(O)c(/C=N/O)c1 (stereo not drawn),21.6% (active)
5,Cc1cc(NC(=O)CSc2nnc(-c3ccc(Cl)s3)o2)no1,96.5%
6,Cc1cccc(N2CCN(S(=O)(=O)c3ccc4[nH]c(=O)c(=O)[nH]c4c3)CC2C)c1 (stereo not drawn),98.9%
7,CCN(CC)C(=O)CSc1ncnc2c1cnn2-c1ccccc1,86.5%
8,O=C(CC(O)(C(F)(F)F)C(F)(F)F)Nc1ccc(Cl)c(Cl)c1,1.49% (active)
9,Cc1ccc2cc(C#N)c(SCC(=O)NCC3CCCO3)nc2c1C (stereo not drawn),91.2%
10,O=c1c2ccccc2nc(N/N=C/c2ccccc2)n1O,46.3%
11,CCSc1ccccc1C(=O)NCc1ccc(OC)cc1,92.6%
12,O=C(Nc1ncc2c(n1)CC(c1ccco1)CC2=O)c1ccc(Cl)cc1 (stereo not drawn),80.7%
13,Cn1c(Cc2cccc3ccccc23)nnc1SCC(=O)N1CCN(c2cccc(Cl)c2)CC1,38.5% (active)
14,O=C(CN1CCCCCC1)N1c2ccccc2Sc2ccc(C(F)(F)F)cc21,36.8% (active)
15,CCC(C)NC(=O)CSC1=Nc2ccccc2C2=NC(CCC(=O)NCc3ccco3)C(=O)N12 (stereo not drawn),90.7%
16,Cc1cc(=O)oc2cc(NC(=O)C3CC(=O)N(Cc4ccccc4)C3)ccc12 (stereo not drawn),96.1%
17,CCn1c(/C=C/c2ccc([N+](=O)[O-])o2)nc2ccccc2c1=O,6.55% (active)
18,CCCCOc1ccc(N(CC(=O)NCC2CCCO2)C(=O)CCC(=O)Nc2cc(C)ccn2)cc1 (stereo not drawn),102%
19,COc1ccccc1C(=O)N1CC2(C)CC1CC(C)(C)C2 (stereo not drawn),84.2%
20,C=C(C)CSc1nnc(-c2ccc(C)cc2)n1N,99.4%
21,COC(=O)c1[nH]c2ccc(Br)cc2c1NC(=O)Oc1ccccc1,80.6%
22,COC(=O)c1ccccc1NC(=O)CSc1nnnn1C,95.3%
23,Cc1[nH][nH]c(=O)c1N=Nc1ccccc1,91.5%
